Vif-A3F inh: Vif-A3F binding inhibition | HeLa A3F-eYFP + Vif (tagged APOBEC3F with the HIV-1 protein that degrades it), YFP fluorescence increase | Potency, µM (top dose mostly 46.1 µM) | 390,000 compounds, 0.2% hits; further: nearly all actives have a fitted effect of over 65% in size
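HeLa cells stably expressing A3F-eYFP plus Vif, plated and incubated overnight at 37 deg C, then exposed to compounds overnight at 37 deg C. Blocked degradation read as raised yellow fluorescence (Ex 488/Em 500-530).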
PINK1 modulator: changes PINK1 expression; PINK1 immunofluorescence, high-content cytometry, 24 h; 410,000 compounds, 0.2% hits; Potency, µM (doses to about 76.6 µM), usual class: activators; active means well fitted activation curve with a large enough effect; inconclusive means small, poorly fitted or top-dose-only effect; cell line not stated here; further: nearly all actives have a fitted effect of over 65% in size
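Measures PINK1 amount and localization on or inside mitochondria by immunofluorescence. Stable cells get compounds at 5 concentrations for 24 hours before fixation and staining; CCCP controls included.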
Vif-A3G inh: blocks the Vif interaction with human APOBEC3G. Q9HC16. HeLa A3G-eYFP + Vif (tagged APOBEC3G with the HIV-1 protein that degrades it), YFP fluorescence, overnight. Potency, µM (top dose mostly 46.1 µM), most hits filed as inhibitors. 410,000 compounds, 0.076% hits. AID 602310; further: nearly all actives have a fitted effect of over 60% in size
Target sequence (Q9HC16 whole entry, looked up): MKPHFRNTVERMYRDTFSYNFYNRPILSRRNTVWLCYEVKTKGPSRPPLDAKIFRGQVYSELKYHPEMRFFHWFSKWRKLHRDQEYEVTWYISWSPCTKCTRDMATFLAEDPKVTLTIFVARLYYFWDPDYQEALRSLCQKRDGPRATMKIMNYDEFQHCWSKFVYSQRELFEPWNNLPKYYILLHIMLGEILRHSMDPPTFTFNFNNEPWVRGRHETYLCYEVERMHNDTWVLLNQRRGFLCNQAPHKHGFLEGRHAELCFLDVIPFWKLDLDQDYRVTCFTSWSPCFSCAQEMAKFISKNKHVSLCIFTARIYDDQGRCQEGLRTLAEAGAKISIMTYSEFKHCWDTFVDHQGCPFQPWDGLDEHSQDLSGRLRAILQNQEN
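HeLa cells stably expressing Vif and C-terminally eYFP-tagged A3G, seeded overnight at 37 deg C, then exposed to compound by pintool overnight at 37 deg C. Rise in yellow fluorescence (Ex 488/Em 500-530, Acumen) marks blocked Vif-driven A3G degradation.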
Epigenetic derep: derepresses silenced GFP reporter in murine cells; murine LDR cells, GFP reporter derepression, 30 h; Potency, µM (top dose mostly 53.9 µM), usual class: activators; 280,000 compounds, 0.2% hits; further: nearly all actives have a fitted effect of over 60% in size
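Readout is the number of GFP-expressing murine LDR cells, counted by cytometry following washing. Cells were treated with compound for 30 h at 37 C; the stably integrated CMV-GFP locus is normally silent.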
Of the large screens only hits and unclear results are named; the others gave an inactive call; ! = not confirmed by another sample. Sampled rows, rich in hits. Any-hit rate of the full collection: about 0.51%. Unless noted, the call rests on the fitted dose curve; in most records, active means well fitted curve in the direction sought with a large enough effect; inconclusive means small, poorly fitted or top-dose-only effect, or another doubt; inactive means no such curve, though single readings can be large; an effect the other way counts as inactive or inconclusive.

O=C1c2cccc3cccc(c23)C(=O)N1c1ccc(O)cc1	none (no result: Epigenetic derep)
COc1ccc(/C(O)=C/c2nc3ccc(C(=O)NCCc4cccc(C)c4)cc3[nH]c2=O)cc1OC	Vif-A3F inh inconclusive, Epigenetic derep 18µM
O=C(CSc1nc2ccc([N+](=O)[O-])cc2[nH]1)NC1CCCCC1	PINK1 modulator inconclusive
CCCCc1cc(=O)oc2cc(OCc3cc(OC)c(OC)c(OC)c3)c(Cl)cc12	none
COc1ccc(CN2CCN(C(=O)C3CCC(CNS(=O)(=O)c4ccc(C)cc4)CC3)CC2)c(OC)c1OC (stereo not drawn)	none
CCOc1c(Cl)cc(/C=N/NC(N)=S)cc1OC	Vif-A3F inh 11.2µM
COC(=O)c1ccc(NC(=O)Nc2ccc([N+](=O)[O-])cc2)cc1	PINK1 modulator 35.5µM (no result: Epigenetic derep)
CCCCc1c(C)c(C#N)c2[nH]c3ccccc3n2c1=O	PINK1 modulator 39.8µM
CCC/C=N/NC(=O)c1[nH]c2c([N+](=O)[O-])cccc2c1C	Vif-A3G inh 7.08µM
CCOC(=O)/C(=C\c1ccc([N+](=O)[O-])o1)NC(=O)c1ccccc1	Vif-A3G inh inconclusive (no result: PINK1 modulator)
COc1ccc(N=C/C=C2\C=C(c3ccccc3)OC(C)(C)O2)cc1	Epigenetic derep inconclusive
CC(C)COc1ccc(C(=O)N/C(=C/c2cccc([N+](=O)[O-])c2)C(=O)O)cc1	Vif-A3G inh 10µM
N#C/C(=C\C=C\c1ccccc1[N+](=O)[O-])C(=O)NCc1ccccc1	none (no result: Epigenetic derep)
Cc1ccc(C(=O)COC(=O)CNC(=O)Cc2ccccc2)cc1[N+](=O)[O-]	none
O=C1/C(=C\c2ccc(O)cc2)SC(=S)N1Cc1ccccc1	Vif-A3F inh 11.2µM (no result: Epigenetic derep)
COc1ccc(OC)c2c1sc(=NC(=O)c1ccco1)n2C	none
Cn1cccc1/C=C1\Cc2ccccc2C1=O	none
CC1CN(c2ncc(/C=N/NC(=O)c3ccccc3O)s2)CC(C)O1 (stereo not drawn)	none
COc1cc(N=Nc2cccc(S(N)(=O)=O)c2)c2ccccc2c1N	Vif-A3F inh 25.1µM, Vif-A3G inh inconclusive, Epigenetic derep 31.6µM
Cc1c2ccccc2nc2c(F)c(NCCO)c(F)c(F)c12	Vif-A3F inh inconclusive, Vif-A3G inh inconclusive
Cc1cccc2sc(NNC(=O)c3ccc(S(=O)(=O)N4CC(C)CC(C)C4)cc3)nc12 (stereo not drawn)	PINK1 modulator 39.8µM
CCN(CC)c1ccc2cc(C(N)=O)c(=N)oc2c1	Vif-A3F inh 11µM, PINK1 modulator inconclusive, Vif-A3G inh inconclusive
N#Cc1c(NC(=O)/C=C/C(=O)O)sc2c1CCN(Cc1ccccc1)C2	Vif-A3F inh 25.1µM, Vif-A3G inh inconclusive (no result: Epigenetic derep)
CCN(CC)c1ccc(NC2CC(=O)N(CCc3ccc(OC)cc3)C2=O)cc1 (stereo not drawn)	Vif-A3F inh inconclusive, PINK1 modulator 2.24µM, Epigenetic derep 3.55µM
CCN(C(=O)C(C)N1C(=O)/C(=C/c2cccs2)SC1=S)C1CCS(=O)(=O)C1 (stereo not drawn)	none (no result: Epigenetic derep)
O=C(CSc1nc2ccc([N+](=O)[O-])cc2[nH]1)NC1CCCCCC1	PINK1 modulator 14µM
CCC(NC(=O)Nc1nccs1)(C(F)(F)F)C(F)(F)F	none
CCCCCn1c(=O)[nH]c2cc(C(=O)Nc3cc(OC)cc(OC)c3)ccc2c1=O	Vif-A3F inh 28µM
Cc1cc(C)c2nc(NNC(=O)c3ccc(S(=O)(=O)N4CC(C)CC(C)C4)cc3)sc2c1 (stereo not drawn)	Vif-A3G inh inconclusive
CCCOC(=O)/C(=C\c1ccc([N+](=O)[O-])o1)NC(=O)c1ccccc1	Vif-A3F inh 7.1µM, Vif-A3G inh inconclusive
Cc1ccc(S/C=C\C(=O)c2ccccc2)cc1	PINK1 modulator 12.6µM, Vif-A3G inh inconclusive
CCOc1ccc(NC(=O)CSc2ccc3nnc(-c4ccccn4)n3n2)cc1	none (no result: Epigenetic derep)
CCOc1ccc(-c2nnc(SCC(=O)NC(C)(C)C)nc2-c2ccc(OCC)c(OC)c2)cc1OC	none (no result: Epigenetic derep)
Cc1ccc(C2C3CN(C(C)C)CC=C3C(C#N)=C(N)C2(C#N)C#N)cc1 (stereo not drawn)	Vif-A3F inh inconclusive, PINK1 modulator 25.1µM
Cc1ccsc1CN(C(=O)c1ccc(OCC(C)C)cc1)C1CCS(=O)(=O)C1 (stereo not drawn)	none (no result: Vif-A3F inh, Vif-A3G inh)
COC(=O)c1cc(Cl)c(NC(=O)/C=C/c2ccc(Cl)cc2Cl)cc1OC	PINK1 modulator 14.1µM!
CCOC(=O)c1c(C)[nH]c(C)c1S(=O)(=O)N1CCCC(C(=O)NCc2ccc(C)cc2)C1 (stereo not drawn)	none
CCOc1cc(-c2nnc(SCC(=O)Nc3ccc(F)c(F)c3)nc2-c2ccc(OC)c(OCC)c2)ccc1OC	Epigenetic derep 16µM
CCCCN(CCCNC(=O)c1cc(Nc2cccc(SC)c2)nc2ccccc12)Cc1ccccc1	Vif-A3G inh inconclusive, Epigenetic derep 35.5µM
COc1ccccc1Nc1nc(-c2ccc([N+](=O)[O-])cc2)nc2ccccc12	none (no result: Vif-A3F inh, Epigenetic derep)
Cc1cc(NC(=O)Nc2nnc(N(C)Cc3ccccc3)s2)ccc1Br	Vif-A3F inh inconclusive, Vif-A3G inh 12.6µM
Nc1c(C(=O)O)sc2nc(-c3ccc(F)cc3)cc(-c3ccccc3)c12	Vif-A3F inh 11.2µM, Epigenetic derep inconclusive
O=C(O)c1ccc(/C=C2/SC(=S)N(Cc3ccccc3)C2=O)cc1	none (no result: Epigenetic derep)
CCSc1nnc(NC(=O)NC(CC)(C(F)(F)F)C(F)(F)F)s1	PINK1 modulator 22.4µM
c1ccc2c(Cc3c[nH]c4ccccc34)c[nH]c2c1	none (no result: Vif-A3F inh, PINK1 modulator, Vif-A3G inh)
Cc1nn(CCCC(=O)NCc2ccccc2)c(=O)c2nn(-c3ccccc3)c(C)c12	none
N#Cc1cccc(NC(=O)c2ccccc2C(=O)O)c1	none
Cc1nnc(N2C(=O)c3cccc4c([N+](=O)[O-])ccc(c34)C2=O)s1	Vif-A3F inh 28µM, Vif-A3G inh inconclusive (no result: Epigenetic derep)
O=C(Nc1cccc(Cl)c1)Nc1nnc(-c2ccncc2)s1	PINK1 modulator 7.08µM
O=C1/C(=C/c2ccc(O)cc2)SC(=S)N1CC1CCCO1 (stereo not drawn)	Vif-A3F inh 22.4µM, PINK1 modulator inconclusive
COc1ccc(C(=O)/C(C#N)=N/Nc2ccc([N+](=O)[O-])cc2)cc1	PINK1 modulator 4.5µM
CCN(CC)c1ccc2cc(/C(N)=N/NC(=O)c3cccs3)c(=O)oc2c1	Epigenetic derep 6.3µM (no result: Vif-A3F inh, PINK1 modulator, Vif-A3G inh)
COc1cc(OC)c(/C=C/c2cc3ccccc3c[n+]2C)c(OC)c1	PINK1 modulator 11.2µM (no result: Vif-A3F inh, Epigenetic derep)
C/C(=N/Nc1ccc([N+](=O)[O-])cc1)c1c[nH]c2ccccc12	Vif-A3F inh 6.3µM, Vif-A3G inh inconclusive (no result: Epigenetic derep)
COc1ccc(/C=N/NC(=O)c2c(-c3ccccc3)noc2C)cc1[N+](=O)[O-]	none (no result: Epigenetic derep)
CCN(CC)c1ccc(/C=C(\C#N)c2ccccn2)cc1	Vif-A3F inh inconclusive, Vif-A3G inh 10µM, Epigenetic derep 17.8µM
Cc1ccc(C)c(S(=O)(=O)N2CCN(C(=O)c3ccccc3Cc3ccccc3)CC2)c1	none (no result: Epigenetic derep)
CCN1CC=C2C(C#N)=C(N)C(C#N)(C#N)C(CCc3ccccc3)C2C1 (stereo not drawn)	Vif-A3F inh inconclusive, PINK1 modulator 10µM, Vif-A3G inh inconclusive
Cc1ccc(Nc2c(-c3ccc(C)o3)nc3cccc(C)n23)cc1	none
CC1CCN(S(=O)(=O)c2ccc(C(C)C)cc2)CC1	none
ClCc1nc2ccccc2n1Cc1ccccc1	Vif-A3F inh 5.62µM, Vif-A3G inh inconclusive (no result: Epigenetic derep)
Nc1c(C(=O)CSc2nncn2-c2ccccc2)c(=O)[nH]c(=O)n1C1CC1	none (no result: Epigenetic derep)
